Experimental findings from PubChem BioAssay (NCI) are described below.

Test systems include T-47D breast; BT-549 breast; MDA-MB-435 melanoma; SW-620 colon; MCF7 breast; HCT-116 colon; HCC-2998 colon; KM12 colon.
Holding throughout (test): NCI-60 one-dose screen, 48 h (100 = growth as untreated, 0 = no growth, -100 = all killed)
Conditions in all cases: 10 µM unless noted

The structures appear in SMILES notation. Several values for one entry are separate records, joined by “and”; a condition that tells them apart may be missing. Equal values may be shown once. About 83,000 compounds went through this panel and 20% of them were active in at least one assay; those are over-represented in the sample as a whole.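 96-well plates, one dose, 48 hours. Percent growth reported; active if below 10.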 Activity calls are given as the source filed them.

On to `Cc1[nH]c(C(=O)Nc2ccccc2OCc2cccc(C(=O)NC3CCNC3)c2)c(Cl)c1Cl` (stereo not given), for which the growth in the assay with T-47D breast is 53.9% (inactive); in the assay with BT-549 breast it was 83.8% (inactive); in the assay with MDA-MB-435 melanoma it was -53% (active); with SW-620 colon it was -66.3% (active); in the assay on MCF7 breast, -73.9% (active); with HCT-116 colon, -61.2% (active). For the same molecule, the growth is 5.81% (active) in the assay with HCC-2998 colon and -1.67% (active) with KM12 colon.
Consider `COc1ccc(-c2cc(-c3ccc(N(C)C)cc3)n3c(n2)nc2ccccc23)cc1`, for which the growth was 2.27% (active) with T-47D breast; 40.1% (inactive) with BT-549 breast; 74.3% (inactive) in the assay on MDA-MB-435 melanoma; 76.9% (inactive) with SW-620 colon; 40.7% (inactive) with MCF7 breast; 15.8% (inactive) in the assay with HCT-116 colon. Also, the growth in the assay on HCC-2998 colon is 84.2% (inactive); in the assay on KM12 colon it was 62.3% (inactive).
Consider `O=C(CN1CCN(c2cc(=O)[nH]c3ccc(F)cc23)CC1)N(c1ccccc1)c1ccccc1`, for which the growth was 97.4% (inactive) in the assay with T-47D breast; 104% (inactive) in the assay with BT-549 breast; 102% (inactive) with MDA-MB-435 melanoma; 104% (inactive) in the assay on SW-620 colon; 96.7% (inactive) with MCF7 breast; 98% (inactive) in the assay on HCT-116 colon. The growth with HCC-2998 colon was 106% (inactive); in the assay with KM12 colon, 107% (inactive).
As for `COc1cc(-c2nc(-c3ccccc3)[nH]c2-c2ccnc(NCCCNS(=O)(=O)c3ccc(C(F)(F)F)cc3)n2)ccc1Cl`, the growth was 44.2% (inactive) and 21.1% (inactive) in the assay on T-47D breast; 44.7% (inactive) and 67.2% (inactive) in the assay on BT-549 breast; 29.4% (inactive) and 27.5% (inactive) in the assay on MDA-MB-435 melanoma; 46.8% (inactive) and 55.9% (inactive) in the assay on SW-620 colon; 9.62% (active) and 18.3% (inactive) in the assay on MCF7 breast; 16.3% (inactive) and 17.4% (inactive) in the assay on HCT-116 colon. Besides, the growth in the assay with HCC-2998 colon was 48.5% (inactive) and 51% (inactive); in the assay with KM12 colon, 25% (inactive) and 32.5% (inactive).
Consider `N#CC1=C2NCCCNc3oc(nc3C#N)Cc3ccccc3CC(=N1)O2`, for which the growth in the assay with T-47D breast was 92.6% (inactive); in the assay on BT-549 breast, 135% (inactive); in the assay on MDA-MB-435 melanoma it was 95.1% (inactive); with SW-620 colon it was 50.7% (inactive); in the assay with MCF7 breast, 33.8% (inactive); with HCT-116 colon, 23.4% (inactive). Besides, the growth was 114% (inactive) in the assay on HCC-2998 colon and 93.6% (inactive) with KM12 colon.
With `CN1CCN(CCNc2nc(-c3cccc(NS(=O)(=O)c4cccc5c(N(C)C)cccc45)c3)cs2)CC1`, the growth in the assay on T-47D breast is 39.6% (inactive); with BT-549 breast it was 58.6% (inactive); with MDA-MB-435 melanoma, 66% (inactive); in the assay on SW-620 colon it was 70.5% (inactive); in the assay on MCF7 breast it was 11.1% (inactive); in the assay with HCT-116 colon, 32.2% (inactive). For the same molecule, the growth in the assay on HCC-2998 colon was 49.5% (inactive); in the assay with KM12 colon, 77.3% (inactive).
For `COc1ccc2c(c1)c(-c1nn3cc(-c4ccncc4)nc3s1)cn2C`, the growth was 42.4% (inactive) in the assay with T-47D breast; 71.5% (inactive) with BT-549 breast; 96.3% (inactive) in the assay on MDA-MB-435 melanoma; 69.5% (inactive) with SW-620 colon; 19.3% (inactive) with MCF7 breast; 55.1% (inactive) with HCT-116 colon. The growth in the assay with HCC-2998 colon was 87.2% (inactive); in the assay on KM12 colon, 83.3% (inactive).
With `O=C(CCCCCC/C=C\c1csc(Br)n1)NO`, the growth with T-47D breast is 76.3% (inactive); with BT-549 breast, 103% (inactive); with MDA-MB-435 melanoma it was 84.4% (inactive); with SW-620 colon, 78.2% (inactive); in the assay on MCF7 breast, 73.1% (inactive); in the assay on HCT-116 colon, 52.5% (inactive). The growth was 98.5% (inactive) with HCC-2998 colon and 91.7% (inactive) with KM12 colon.
As for `O=C(/C=C/c1ccccc1)c1cccc(O)c1`, the growth with T-47D breast was 97.8% (inactive); in the assay with BT-549 breast it was 95.4% (inactive); in the assay with MDA-MB-435 melanoma it was 95.9% (inactive); in the assay with SW-620 colon, 104% (inactive); in the assay with MCF7 breast it was 14% (inactive); in the assay with HCT-116 colon it was 80% (inactive). Moreover, the results for the growth in the assay with HCC-2998 colon and in the assay on KM12 colon were 111% (inactive) and 88.8% (inactive), respectively.
`Cc1ccc(C(=O)CSc2nc3ccccc3c(=O)n2C)cc1`: the growth with T-47D breast was 76.2% (inactive); in the assay on BT-549 breast, 96.1% (inactive); in the assay on MDA-MB-435 melanoma, 100% (inactive); in the assay with SW-620 colon it was 99.2% (inactive); with MCF7 breast, 78.3% (inactive); in the assay with HCT-116 colon, 89.2% (inactive). Also, the growth with HCC-2998 colon is 113% (inactive); in the assay with KM12 colon it was 86.7% (inactive).
Consider `O=C(Nc1cccc(Cl)c1)Nc1nc2cc([N+](=O)[O-])ccc2o1`, for which the growth was 15.4% (inactive) in the assay on T-47D breast; 67.1% (inactive) in the assay with BT-549 breast; 40.9% (inactive) with MDA-MB-435 melanoma; 22.3% (inactive) in the assay with SW-620 colon; 36.8% (inactive) in the assay on MCF7 breast; 26.8% (inactive) in the assay with HCT-116 colon. Besides, the growth in the assay on HCC-2998 colon was 39% (inactive); in the assay on KM12 colon it was 26.5% (inactive).
As to `Cn1ncc2c(C(=O)c3ccc(F)cc3)nc(C(C)(C)C)nc21`, the growth in the assay with T-47D breast is 102% (inactive); in the assay with BT-549 breast, 98.4% (inactive); in the assay with MDA-MB-435 melanoma, 97.9% (inactive); in the assay with SW-620 colon, 95.9% (inactive); with MCF7 breast, 93.6% (inactive); with HCT-116 colon, 95.3% (inactive). Also, the growth with HCC-2998 colon is 103% (inactive); in the assay with KM12 colon it was 100% (inactive).
Turning to `CSc1ccc(C(=NNS(=O)(=O)c2ccc(C)cc2)c2ccc(Cl)cc2)cc1`, the growth is 89.7% (inactive) in the assay with T-47D breast; 118% (inactive) in the assay with BT-549 breast; 106% (inactive) with MDA-MB-435 melanoma; 102% (inactive) in the assay on SW-620 colon; 88.2% (inactive) with MCF7 breast; 98.2% (inactive) in the assay on HCT-116 colon. Further, the growth is 103% (inactive) with HCC-2998 colon and 97.1% (inactive) in the assay with KM12 colon.
As to `COc1ccc(/C(=N\NC(N)=S)c2ccc(Cl)cc2)cc1OC`, the growth with T-47D breast was 18.1% (inactive); in the assay on BT-549 breast, 14.2% (inactive); with MDA-MB-435 melanoma, -35.1% (active); with SW-620 colon it was 15.9% (inactive); with MCF7 breast, 14.4% (inactive); in the assay with HCT-116 colon, 14.9% (inactive). The growth with HCC-2998 colon was 52.6% (inactive); with KM12 colon, 19.4% (inactive).
Take `O=C1C(SCc2ccccc2)=C(Cl)CN1c1ccccc1`: the growth with T-47D breast is 88% (inactive); with BT-549 breast, 108% (inactive); in the assay on MDA-MB-435 melanoma it was 96.8% (inactive); with SW-620 colon, 102% (inactive); with MCF7 breast, 40.6% (inactive); in the assay on HCT-116 colon, 88.5% (inactive). For the same molecule, the growth is 103% (inactive) with HCC-2998 colon and 98.3% (inactive) in the assay on KM12 colon.
